# Results taken from the supplement of paper PMC8728848.
# The entries come from a sample that favours the strongest signals as a whole.
# Key:
# Assay in all cases: glycan array binding signal (z-score within array); higher = stronger binding
# Settings in all cases: glycan notation: IUPAC condensed, linker removed
# [1] = target: Gal(b1-4)GlcNAc(b1-3)Gal(b1-4)GlcNAc(b1-3)Gal(b1-4)GlcNAc(b1-2)[Gal(b1-4)GlcNAc(b1-3)Gal(b1-4)GlcNAc(b1-3)Gal(b1-4)GlcNAc(b1-6)]Man(a1-6)[Gal(b1-4)GlcNAc(b1-3)Gal(b1-4)GlcNAc(b1-3)Gal(b1-4)GlcNAc(b1-2)Man(a1-3)]Man(b1-4)GlcNAc(b1-4)[Fuc(a1-6)]GlcNAc
# Outline: (§1)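 Columns mapping to the same glycan were averaged after glycan names were converted to IUPAC-condensed notation. The data come from 3228 arrays in the Consortium for Functional Glycomics database, limited to those with an available protein sequence. Binding is reported as a within-array Z-score averaged across arrays of one protein sequence and across linkers.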
# [2] = target: Gal(b1-4)GlcNAc(b1-3)Gal(b1-4)GlcNAc(b1-3)Gal(b1-4)GlcNAc(b1-3)Gal(b1-4)GlcNAc(b1-3)Gal(b1-4)GlcNAc(b1-2)[Gal(b1-4)GlcNAc(b1-3)Gal(b1-4)GlcNAc(b1-3)Gal(b1-4)GlcNAc(b1-3)Gal(b1-4)GlcNAc(b1-3)Gal(b1-4)GlcNAc(b1-6)]Man(a1-6)[Gal(b1-4)GlcNAc(b1-3)Gal(b1-4)GlcNAc(b1-3)Gal(b1-4)GlcNAc(b1-3)Gal(b1-4)GlcNAc(b1-3)Gal(b1-4)GlcNAc(b1-2)Man(a1-3)]Man(b1-4)GlcNAc(b1-4)[Fuc(a1-6)]GlcNAc
# Outline: as §1
# [3] = target: Gal(b1-4)GlcNAc(b1-3)GalNAc
# Outline: as §1
# [4] = target: Gal(b1-4)GlcNAc(b1-6)[Gal(b1-4)GlcNAc(b1-3)]GalNAc
# Outline: as §1
# Gal3S4S(b1-4)GlcNAc = target: Gal3S4S(b1-4)GlcNAc
# Outline: as §1
# Gal4S(b1-4)GlcNAc = target: Gal4S(b1-4)GlcNAc
# Outline: as §1
# GalNAc(a1-3)GalNAc = target: GalNAc(a1-3)GalNAc
# Outline: as §1
# [5] = target: GalNAc(b1-3)Gal(a1-4)Gal(b1-4)GlcNAc(b1-3)Gal(b1-4)Glc
# Outline: as §1
# GalNAc(b1-3)GalNAc = target: GalNAc(b1-3)GalNAc
# Outline: as §1
# GalNAc(b1-3)GlcNAc = target: GalNAc(b1-3)GlcNAc
# Outline: as §1
# GalNAc3S(b1-4)GlcNAc3S = target: GalNAc3S(b1-4)GlcNAc3S
# Outline: as §1
# [6] = target: GlcNAc(a1-6)Gal(b1-4)GlcNAc
# Outline: as §1
# [7] = target: GlcNAc(b1-3)Gal(b1-4)GlcNAc(b1-2)[GlcNAc(b1-3)Gal(b1-4)GlcNAc(b1-6)]Man(a1-6)[GlcNAc(b1-3)Gal(b1-4)GlcNAc(b1-2)Man(a1-3)]Man(b1-4)GlcNAc(b1-4)GlcNAc
# Outline: as §1
# [8] = target: GlcNAc(b1-3)Gal(b1-4)GlcNAc(b1-3)Gal(b1-4)GlcNAc(b1-3)Gal(b1-4)GlcNAc(b1-2)Man(a1-3)[GlcNAc(b1-3)Gal(b1-4)GlcNAc(b1-3)Gal(b1-4)GlcNAc(b1-3)Gal(b1-4)GlcNAc(b1-2)Man(a1-6)]Man(b1-4)GlcNAc(b1-4)GlcNAc
# Outline: as §1
# [9] = target: GlcNAc(b1-3)[GlcNAc(b1-6)]GalNAc
# Outline: as §1
# Kdn(a2-3)Gal(b1-3)GalNAc = target: Kdn(a2-3)Gal(b1-3)GalNAc
# Outline: as §1
# Kdn(a2-3)Gal(b1-4)Glc = target: Kdn(a2-3)Gal(b1-4)Glc
# Outline: as §1
# [10] = target: Man(a1-3)[Man(a1-6)]Man(a1-6)[Man(a1-3)]Man(b1-4)GlcNAc(b1-4)GlcNAc
# Outline: as §1
# [11] = target: Neu5Ac(a2-3)Gal(b1-3)GalNAc(b1-3)Gal(a1-4)Gal(b1-4)Glc
# Outline: as §1
# [12] = target: Neu5Ac(a2-3)Gal(b1-3)GlcNAc
# Outline: as §1
# [13] = target: Neu5Ac(a2-3)Gal(b1-3)GlcNAc(b1-2)Man
# Outline: as §1
# [14] = target: Neu5Ac(a2-3)Gal(b1-3)GlcNAc(b1-2)Man(a1-3)[GlcNAc(b1-4)][Neu5Ac(a2-3)Gal(b1-3)GlcNAc(b1-2)Man(a1-6)]Man(b1-4)GlcNAc(b1-4)GlcNAc
# Outline: as §1
# [15] = target: Neu5Ac(a2-3)Gal(b1-4)GlcNAc(b1-2)Man(a1-3)[Neu5Ac(a2-3)Gal(b1-4)GlcNAc(b1-2)Man(a1-6)]Man(b1-4)GlcNAc(b1-4)[Fuc(a1-6)]GlcNAc
# Outline: as §1
# [16] = target: Neu5Ac(a2-6)Gal(b1-4)GlcNAc(b1-2)Man(a1-3)[Neu5Ac(a2-6)Gal(b1-4)GlcNAc(b1-2)Man(a1-6)]Man(b1-4)GlcNAc(b1-4)[Fuc(a1-6)]GlcNAc
# Outline: as §1
# [17] = target: Neu5Ac(a2-6)Gal(b1-4)GlcNAc(b1-2)[Neu5Ac(a2-6)Gal(b1-4)GlcNAc(b1-4)]Man(a1-3)[GlcNAc(b1-4)][Neu5Ac(a2-6)Gal(b1-4)GlcNAc(b1-4)Man(a1-6)]Man(b1-4)GlcNAc(b1-4)GlcNAc
# Outline: as §1
# [18] = target: Neu5Ac(a2-6)Gal(b1-4)GlcNAc(b1-3)Gal(b1-4)[Fuc(a1-3)]GlcNAc(b1-3)Gal(b1-4)[Fuc(a1-3)]GlcNAc
# Outline: as §1
# [19] = target: Neu5Ac(a2-6)Gal(b1-4)GlcNAc(b1-3)GalNAc
# Outline: as §1
# [20] = target: Neu5Ac(a2-8)Neu5Ac(a2-3)Gal(b1-3)GalNAc(b1-4)[Neu5Ac(a2-8)Neu5Ac(a2-3)]Gal(b1-4)Glc
# Outline: as §1
# [21] = target: Neu5Gc(a2-8)Neu5Gc(a2-3)Gal(b1-4)GlcNAc
# Outline: as §1
binder,measurement,setting,value
GS7807G-bfa-506-18-506 (Bacteroides fragilis) (protein) ASCDKFDEINTDPDATTKVTSSLLATGLLLDITSSSASKSFIYDELLAKQMAWGESMEDYQYNVFGRSGFGGYTTLINAQKMVESVSDDNVNAYDGLAHFIKAYKIFYMSMEMGDLPYEEALQGELGLVRPKYNTQKEVMNFILSDLETAYELFSTAKDFDGDPILGGSISKWKKATTAFQLKVLMHLSKKESDADLKVKERFARIVASGSLMESNEDNLQMKYADKANTVYPFHNTNTKHAGYAMLSTMLIDKFKATGDIRMFYYAKPAKAKLNEGVTADSWDAYIGTDPSLPFEQIEKAYATEQYSGFNARYTDYPSGEPVVRLGYAEQNFILAEAAVRGWISGDASAYYKKAIRAHMEFIASNTPDEEVYHHGHPITEEAIAAFLETPAIQLSGEKEEDIEKILTQRYLASFMQHPYDVYYDYRRTGYPVLPINPATNRNTMNDRLPMRWMYPKSESDYNLEHQNEALERQFGGVDDVNKLMWILQ,glycan array binding signal (z-score),[1],2.78
same,glycan array binding signal (z-score),[2],4.67
same,glycan array binding signal (z-score),[3],-0.443
same,glycan array binding signal (z-score),[4],1.86
same,glycan array binding signal (z-score),Gal3S4S(b1-4)GlcNAc,-0.454
same,glycan array binding signal (z-score),Gal4S(b1-4)GlcNAc,-0.273
same,glycan array binding signal (z-score),GalNAc(a1-3)GalNAc,-0.209
same,glycan array binding signal (z-score),[5],-0.567
same,glycan array binding signal (z-score),GalNAc(b1-3)GalNAc,-0.744
same,glycan array binding signal (z-score),GalNAc(b1-3)GlcNAc,0.616
same,glycan array binding signal (z-score),GalNAc3S(b1-4)GlcNAc3S,-0.726
same,glycan array binding signal (z-score),[6],-0.271
same,glycan array binding signal (z-score),[7],0.698
same,glycan array binding signal (z-score),[8],0.543
same,glycan array binding signal (z-score),[9],-0.871
same,glycan array binding signal (z-score),Kdn(a2-3)Gal(b1-3)GalNAc,-0.399
same,glycan array binding signal (z-score),Kdn(a2-3)Gal(b1-4)Glc,-0.306
same,glycan array binding signal (z-score),[10],3.61
same,glycan array binding signal (z-score),[11],-0.786
same,glycan array binding signal (z-score),[12],-0.636
same,glycan array binding signal (z-score),[13],2.81
same,glycan array binding signal (z-score),[14],-0.528
same,glycan array binding signal (z-score),[15],-0.269
same,glycan array binding signal (z-score),[16],4.41
same,glycan array binding signal (z-score),[17],-0.864
same,glycan array binding signal (z-score),[18],-0.153
same,glycan array binding signal (z-score),[19],2.85
same,glycan array binding signal (z-score),[20],0.197
same,glycan array binding signal (z-score),[21],-0.712
